Data published in PubChem BioAssay AID1508648 (National Center for Advancing Translational Sciences (NCATS), 2021).
Records with an inconclusive call do not appear. Where a call stands in place of a potency, no number is given. The source made the active and inactive calls. Calls come from the whole dose curve; as a rule, active = well fitted cell-killing curve with a large enough effect; inconclusive = small, poorly fitted or top-dose-only effect, or effect the other way; inactive = flat fitted curve, though single readings scatter.

test: Cell viability assay in S16 Pmp22-HiBiT cells - Confirmatory screen; settings: S16 Schwann Pmp22-HiBiT viability, CellTiter-Glo, 24 h; series mostly up to 27.9 µM
Description: Assay Provider: Jim Inglese Ph.D. National Center for Advancing Translational Science, National Institutes of Health, Rockville, MD CMT is a heterogeneous group of neurological disorders that affect approximately 1 in 2,500 people. In particular, the most common form of CMT, CMT1A is genetically linked to the duplication of the PMP22 gene which leads to Schwann cell overexpression, thus manifesting itself as a typical case of dose-sensitive diseases. To identify small molecule compounds that can mediate the expression of PMP22 we developed a phenotypic assay screening strategy by utilizing genome editing techniques to construct Schwann cell lines containing novel reporter technology to monitor the transcriptional or translational regulation of PMP22. For high sensitivity we use a bioluminescent reporter system embedded in the 3' UTR of the PMP22 gene (S16(c9) Pmp22-F2sN) to identify compounds that inhibit gene expression. […] We can further discriminate the effect of all transcriptionally active molecules on PMP22 translation or stability with an assay that incorporates a short NLuc peptide (HiBiT) at the C-terminus of expressed PMP22 (S16(f8) PMP22-HiBiT) allowing alpha complementation and luminescence detection of membrane-associated PMP22 protein. These assays were screened against the NCATS Sytravon Library Collection. Miniaturization of these assays to 1536-well plate format for quantitative high throughput screening (qHTS) yielded rich data sets immediately from the qHTS assay (S16(c9) Pmp22-F2sN), when compared with data from a cell viability assay (Cell TiterGlo) to identify compounds that decreased the output signals through cellular toxicity to streamline the selection process of actives for subsequent characterization using the HiBiT assay (S16(f8) PMP22-HiBiT).
Cell viability assay in S16 Pmp22-HiBiT cells PROTOCOL TABLE (format as described by Inglese J, Shamu CE and Guy RK. 2007) SEQUENCE No. (e.g., 1, 2, 3, etc.); PARAMETER (e.g., Cells, Incubation, Reagent, etc.); VALUE and DESCRIPTION. 1. Cells. Add 500-1,000 cells in 4 uL in growth media (DMEM High Glucose, No Phenol Red media + 10% heat-inactivated FBS + 1% Pen/Strep supplemented media) per well into Greiner 1536-well white/solid bottom high base, TC-treated plates. 2. Compounds. Library compounds and controls added at 23nL per well, transferred by Pin Tool. 3. Incubation. Incubate plates at 37C, 5% CO2, 95% RH for 24 h. 4. Reagent. Add 3uL CellTiter-Glo per well of Greiner 1536-well plates. 5. Incubation. Incubate plates at room temperature for 15 min., protect from light. 6. Detector. Luminescence measured using CCD-based camera (Viewlux). NOTES (numbers refer to Sequence numbers above; values are from representative experiments) 6. Luminescence Read: Clear filter; Exposure = 1 sec, Gain = High, Speed = Slow, Binning = 2X REFERENCES: 1. Inglese J, Shamu CE and Guy RK, Reporting data from high throughput screening of small molecule libraries, Nature Chemical Biology, 2007, 3(8): 438-441. doi.org/10.1038/nchembio0807-438 2. Yasgar A, Shinn P, Jadhav A, Auld DS, Michael S, Zheng W, Austin CP, Inglese J and Simeonov A, Compound Management for Quantitative High-Throughput Screening. J. Assoc. Lab. Auto., 2008, 13: 79-89. doi: 10.1016/j.jala.2007.12.004

SMILES	Potency
COc1ccccc1NC(=O)Cn1c(=O)n(-c2cccc(Cl)c2)c(=O)c2sc3ccccc3c21	12.9 µM (active)
CCC(=O)C1=C(c2cccc([N+](=O)[O-])c2)N(C(=O)CC)n2c(nnc2C2CCCCC2)S1	inactive
COc1ccc(NC(=O)c2oc3ccccc3c2NC(=O)Cc2ccc(F)cc2)c(OC)c1	inactive
COCCCNC(=O)c1ccc(-n2c(-c3ccccc3)cc3c2CCC(C)C3)cc1 (configuration not stated)	inactive
O=C(Cn1c(-c2cccs2)cc2cc(F)ccc21)NCCCN1CCN(c2ccc(F)cc2)CC1	inactive
CCOCCCNC(=O)c1ccc(-n2c(-c3ccccc3)cc3c2CCC(C)C3)cc1 (configuration not stated)	inactive
Clc1cccc(-c2noc3ncnc(NC4CCCCC4)c23)c1	inactive
